Experimental data published in PubChem BioAssay AID927 (National Center for Advancing Translational Sciences (NCATS), 2007).
About 65 (0.1%) of roughly 60,000 compounds were called active. Calls come from the whole dose curve; as a rule, active = well fitted inhibition curve with a large enough effect; inconclusive = small, poorly fitted or top-dose-only effect; inactive = no such curve, though single readings can be large or run the other way. The list comes from a sample in which actives are over-represented; it also holds similar structures and randomly drawn compounds.

The compounds below were run against Ubiquitin carboxyl-terminal hydrolase 2 (Homo sapiens) (UniProt O75604) (assay: qHTS Assay for Inhibitors of Ubiquitin-specific Protease USP2a). Conditions: USP2a enzymatic assay; Potency: qHTS inhibition; series mostly up to 38.3 µM; activity change, negative = inhibition: at the top concentration.
Description: NIH Molecular Libraries Screening Centers Network [MLSCN]
NIH Chemical Genomics Center [NCGC]
PI Name: Nicholson, Ben. Progenra Inc, Malvern, PA
Homeostasis of cellular proteins is maintained through a combination of synthesis and degradation. The pathway that accounts for the majority of protein degradation is the ubiquitin-proteasomal pathway. Ubiquitin (Ub) is highly conserved in all cells and the generation of a multi-Ub chain typically targets proteins for degradation by the proteasome. However, ubiquitination is highly reversible and dynamic. Deubiquitination, the reverse process, is catalyzed through the action of enzymes referred to as isopeptidases or deubiquitinating enzymes (DUBs). This group of enzymes is collectively responsible for maintaining adequate pools of free ubiquitin and regulating the ubiquitination status of cellular proteins. The class of DUBs referred to as the ubiquitin-specific proteases (USP) family functions endoproteolytically to cleave Ub chains from a wide range of protein substrates. USP2a deubiquitinates fatty acid synthase (FASN) which has recently been identified as an emerging oncology target. To identify inhibitors of USP2a a cell-free assay was employed.
The reporter enzyme chosen is phospholipase A2 (PLA2), which has an absolute requirement for a free amino terminus. Thus, fusion of a UBL to the N-terminus of PLA2 inactivates PLA2. When the UBL-PLA2 reporter enzyme is cleaved by USP2, the activated reporter can subsequently act on its substrate, which is the commercially available NBD C6-HPC (Invitrogen). Thus, this coupled assay gives a fluorescent read-out, which is generated through the cleavage of the PLA2 reporter enzyme. The assay, developed by Progenra, Inc. uses Ub-PLA2 and USP2a at near equal and low (nM) amounts and has been licensed for sale by LifeSensors, Inc. as the Ub-IsoPro1 kit.
NCGC Assay Protocol Summary:
The assay buffer, prepared fresh at the day of the assay, contains 20mM Tris-HCl pH 8.0, 2mM CaCl2, 2mM beta-Mercaptoethanol, 0.1% DMSO. 3ul of 40nM (20nM final) USP2 core, which is stored on ice, is dispensed into a medium-binding black solid Kalypsys 1,536 well plate using the Kalypsys dispenser. The assay plate is then pinned with 23nL compound with the Kalypsys pintool in columns 5-48. The controls are pinned as follows: column 1&2 two-fold dilutions of 2M NEM in duplicate; column 3 DMSO; column 4 2M NEM (final concentration 38.2mM). The assay plate is incubated at RT for 30min. Subsequently, 3uL of 40nM (20nM final) Ub-PLA2 and 40uM (20uM final) NBD C6-HPC (stored on ice and protected from light) were dispensed into the plate using the Kalypsys dispenser. Plates were read immediately (0 Hour) on an Envision (Perkin Elmer) plate reader using the following wavelengths Ex 460nm /Em 535nm. Then, the assay plates were incubated for 2.5 hours and read again on the Envision using the same settings
Data were normalized to the to AC100 inhibition (NEM). Concentration-response curves were fitted to the normalized data and the concentration-response curves were then classified based on curve quality (r2), response magnitude and degree of measured activity. The time zero reading was used to flag fluorescence artifacts.
Keywords: ubiquitination, deubiquitination, proteases, profluorescent, MLSMR, MLSCN, NIH Roadmap, qHTS, NCGC
Note: nearly all actives have a fitted effect of over 60% in size.

Sequence of Ubiquitin carboxyl-terminal hydrolase 2 (Homo sapiens) (O75604 whole entry, looked up): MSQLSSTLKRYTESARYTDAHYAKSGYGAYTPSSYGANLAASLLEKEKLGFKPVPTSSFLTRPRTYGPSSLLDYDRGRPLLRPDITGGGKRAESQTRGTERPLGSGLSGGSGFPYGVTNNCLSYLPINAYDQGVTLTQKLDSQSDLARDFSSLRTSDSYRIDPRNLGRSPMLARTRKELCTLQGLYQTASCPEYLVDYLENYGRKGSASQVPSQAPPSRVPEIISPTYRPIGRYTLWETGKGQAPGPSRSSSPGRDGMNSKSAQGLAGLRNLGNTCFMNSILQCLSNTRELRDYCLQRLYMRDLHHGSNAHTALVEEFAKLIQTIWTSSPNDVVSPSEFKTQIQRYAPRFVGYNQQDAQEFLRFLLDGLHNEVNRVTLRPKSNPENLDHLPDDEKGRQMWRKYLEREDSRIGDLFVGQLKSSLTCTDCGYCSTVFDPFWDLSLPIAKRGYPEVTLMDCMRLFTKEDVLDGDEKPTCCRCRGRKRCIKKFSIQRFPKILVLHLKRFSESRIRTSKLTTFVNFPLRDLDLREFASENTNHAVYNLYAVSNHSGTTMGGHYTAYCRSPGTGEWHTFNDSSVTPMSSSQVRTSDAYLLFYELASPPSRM

Activity change, negative = inhibition, inactive:
O=C1OC(C(O)CO)C(O)=C1O (stereo unspecified) -9.98%
CS(=O)(=O)N1CCC2(CC1)CN(Cc1cc(C(F)(F)F)cc(C(F)(F)F)c1)C2 22.6%
Cc1ccccc1-c1nc(N(C)Cc2ccco2)c2ccccc2n1 -9.88%
CCOC(=O)C1CCN(C(=O)Cc2c(C(=O)O)[nH]c3ccccc23)CC1 -3.9%
COc1ccc(OC)c(NC(=O)CSc2nc(N)c(-c3ccccc3)c(=O)[nH]2)c1 3.67%
COc1ccc(C2C(C#N)=C(N)Oc3n[nH]c(C)c32)cc1CN1CCN(c2ccc(F)cc2)CC1 (stereo unspecified) 11%
CCOC(=O)CSc1nc2c(c(=O)n(Cc3ccccc3Cl)c(=O)n2C)n1C -0.387%
COC(=O)CC1C(C)(C)C(OC(C)=O)C2CC3=C4CC(=O)OC(c5ccoc5)[C@]4(C)CCC3[C@@]1(C)C2=O (stereo partly specified) 31.6%
CCCC(CCC(=O)OC)(C(=O)OCC)c1csc(N)n1 (stereo unspecified) -12.5%
O=C(c1ccc(=O)[nH]c1)N(Cc1ccco1)C1(C(=O)NC2CCCCC2)CCCCC1 10.6%
Cc1cccc(-n2ncc3c(N4CCc5ccccc54)ncnc32)c1 2.95%
CCC(CCC(C)C1CCC2C3CC=C4CC(O)CC[C@@]4(C)C3CC[C@@]12C)C(C)C (stereo partly specified) -2.58%
O=c1c(O)c(-c2ccc(O)cc2)oc2ccccc12 55.6%
O=C(O)C1CCN1C1CCCCC1 (stereo unspecified) -1.2%
O=C(C1=C(O)C(=O)N(Cc2ccccc2)C1c1cccnc1)c1ccco1 (stereo unspecified) -8.78%
CCS(=O)(=O)N1CCCC(C(=O)NCCCN(C)Cc2ccccc2)C1 (stereo unspecified) 4.58%
CC1(C)OC2CO[C@]3(COS(N)(=O)=O)OC(C)(C)OC3C2O1 (stereo partly specified) -7.19%
COc1ccc(-c2ccc(-c3noc(-c4ccncc4)n3)c(OC)n2)cc1 21.4%
CN1CC(=O)N=C1N 6.52%
CCOC(=O)N1CCN(C(=O)CN(c2ccc(C)c(C)c2)S(=O)(=O)c2ccccc2)CC1 18.3%
O=C(Cn1c(=O)sc2ccccc21)Nc1ccc2c(c1)OCCO2 7.89%
CC(=NCc1ccco1)C1=C(O)c2ccccc2C1=O 9.53%
CCN(CC)CCN1C(=O)C(=O)/C(=C(/O)c2ccccc2)C1c1ccccc1F (stereo unspecified) 6.03%
COc1ccc2occ(C(=O)c3ccc(N=C(C)N(C)C)cc3)c2c1 11.4%
CCC1(C)Cc2c(sc3nc4n(c(=O)c23)CCCS4)CO1 (stereo unspecified) 20%
C/C=C(/C)C(=O)OC1Cc2c(ccc3ccc(=O)oc23)OC1(C)C (stereo unspecified) -1.14%
Fc1cccc(/C=N\N=C/c2cccc(F)c2)c1 -4.64%
COC(=O)COc1ccc(S(=O)(=O)N2CCOCC2)cc1 3.69%
c1cncc(CNc2ccnc(-c3ccc4c(c3)OCO4)n2)c1 23.9%
CCCCCCOC(=O)NCC(O)c1ccccc1 (stereo unspecified) 7.61%
CC1(C)OC2CC(=O)OC[C@@]23C1CC(=O)[C@]1(C)C3CC[C@@]2(C)C(c3ccoc3)OC(=O)C3O[C@@]321 (stereo partly specified) -0.539%
Cc1cccc(CC(=O)Nc2c3c(nn2-c2cccc(Cl)c2)CS(=O)C3)c1 (stereo unspecified) 7.15%
CCOC(=O)c1ccc(NC(=O)CSc2nnc(COc3ccccc3OC)n2C)cc1 9.55%
CN1CCC2(CC1)CCN(S(=O)(=O)c1ccccc1)CC2 -6.81%
CCOc1cccc(C(=O)Nc2cccnc2)c1 3.24%
CC(C)c1nnc(NC(=O)C2CCCN2S(=O)(=O)c2ccc(Cl)cc2)s1 (stereo unspecified) 9%
COC1C[C@@H](O[C@@H]2C(C)C(=O)OC(C)C(C)C(O)C(C)C(=O)[C@@]3(CO3)CC(C)C(OC3OC(C)CC(N(C)C)C3O)C2C)OC(C)[C@@H]1O (stereo partly specified) 9.14%
O=C1CCC(=O)N1CCOP1(=O)COc2ccccc2OC1 -1.14%
CC1(C)CC(=O)C=C(NCCCN2CCCC2=O)C1 -3.87%
CCOc1ccccc1N(CC(=O)Nc1ccccc1C(=O)OC)S(C)(=O)=O -1.62% [at 7.66 µM]
CCN(CC)S(=O)(=O)c1ccc(NC(=O)CN(c2cccc(F)c2)S(C)(=O)=O)cc1 25.7%
CC1(C)Cc2ccccc2-c2nnc(-c3cccc(O)c3)n21 -2.73%
CCN(CC)CCNC(=O)Cn1cnc2sc(C)c(S(=O)(=O)N3CCOCC3)c2c1=O -2.24%
COC(=O)c1cccc(NC(=O)CSc2nc(C)cc(=O)[nH]2)c1 -2.63%
O=C(NC1CCN(Cc2ccccc2)CC1)c1ccccc1F 6.93%
CC(=O)Oc1c2c(c3c(c1CC=C(C)C)O[C@@]14C(=CC5CC1C(C)(C)OC4(C/C=C(\C)C(=O)O)C5=O)C3=O)OC(C)(CCC=C(C)C)C=C2 (stereo partly specified) 48.5%
CCOC(=O)C1=C(C)NC(C)=C(C(=O)OCC)C1C1=COCCO1 -3.29%
CSCCC1NC2(C(=O)Nc3ccc(Cl)cc32)[C@@H]2C(=O)N(C3CCCC3)C(=O)[C@H]12 (stereo partly specified) 52.4%
O=S(=O)(NCc1ccc2c(c1)OCO2)c1cccc2nsnc12 -1.28%
CCOC(=O)C1Cn2c(nc3c(c2=O)C(C)(CC)Cc2ccccc2-3)S1 (stereo unspecified) -7.77%
C=C1C([C@@]2(C)C(OC(C)=O)CC(=O)O[C@@](C)(COC(C)=O)C2CC(=O)OC)C(OC=O)C(OC(=O)C(O)C(C)CC)[C@]2(C)C(c3ccoc3)CC(=O)C12O (stereo partly specified) 40.3%
COC(=O)c1cccc(NC(=O)CN2CCC(NC(=O)c3cc(OC)c(OC)c(OC)c3)CC2)c1 20.6%
CC(=O)OCC(=O)C1CCC2C3CCC4=CC(=O)CC[C@@]4(C)C3CC[C@]12C (stereo partly specified) -3.21%
Cc1c(O)cc(O)c2c(=O)c(-c3ccc(O)cc3)coc12 -6.86%
CCOc1ccccc1Nc1nnc(SCc2ccc(C(=O)OC)o2)s1 10.2%
CC(=O)NS(=O)(=O)c1ccccc1 2.74%
O=C(Oc1cc(OC(=O)c2ccccc2)c2c(c1)OC(c1ccc(OC(=O)c3ccccc3)c(OC(=O)c3ccccc3)c1)[C@@H](OC(=O)c1ccccc1)C2)c1ccccc1 (stereo partly specified) 5.9%
Cc1c(NC(=O)Nc2ccccc2Cl)sc(=S)n1C -28.8%
CC(=O)c1c(N2CCOCC2)nc(=S)n(Cc2ccccc2)c1C 3.47%
COc1ccc(N(C(=O)c2cccnc2)S(=O)(=O)c2ccc3c(c2)n(C)c(=O)n3C)cc1 2.22%
CC(C)OCCCNC(=O)C1CC(=O)N(C2CCCCCCC2)C1 (stereo unspecified) 6.61%
O=C(Nc1ccc2c(c1)OCO2)C1CC(c2c(F)cccc2Cl)=NO1 (stereo unspecified) -8.71%
COC(=O)Nc1ncc(CN2C(=O)c3ccccc3C2=O)s1 12%
CCC1=C/C(=C\c2ccc3c(c2)OCO3)C(=O)S1 41.1%
COC(=O)N1CCC[C@@]2(CCN(C(=O)NC(C)C)C2)C1 6.83%
CC(=O)Nc1ccn(Cc2c(F)cccc2Cl)n1 11.9%
